TSG101-PTAP inh: qHTS Assay for Iinhibitors of HIV-1 Budding by Blocking the Interaction of PTAP/TSG101. Tumor susceptibility gene 101 protein (Homo sapiens), Q99816. Fluorescence polarization, FITC-PTAP peptide / Tsg101 binding. 340,000 tested, under 10 active. Potency, µM (titrated, usually from 115 µM), usual class: inhibitors. AID 493005, 2010; active means well fitted inhibition curve with a large enough effect in the main read-out, with a control signal flat, not every such curve was filed as active; inconclusive means small, poorly fitted or top-dose-only effect, or effect the other way, or a change in a side signal; inactive means no such curve, though single readings can be large or run the other way
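Tsg101 binding domain (10 uM final) was mixed with compound and a FITC-labeled PTAP peptide (50 nM final) in HEPES pH 7.5 buffer with NaCl, Tween 20, EDTA and TCEP; fluorescence polarization was read after 20 min at r.t.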
TRPML1 agonist: qHTS for Agonists of the Human Mucolipin Transient Receptor Potential 1 (TRPML1) | TRPML1-expressing cells, Ca2+ dye fluorescence, FDSS | Mucolipin-1 (Homo sapiens), Q9GZU1 | actives 0.12% (n = 410,000) | activation, % (no concentration beside the values); in the data active means activation above about 50%; inconclusive means mostly about 30% to 49%
Target sequence (Q9GZU1 whole entry, looked up): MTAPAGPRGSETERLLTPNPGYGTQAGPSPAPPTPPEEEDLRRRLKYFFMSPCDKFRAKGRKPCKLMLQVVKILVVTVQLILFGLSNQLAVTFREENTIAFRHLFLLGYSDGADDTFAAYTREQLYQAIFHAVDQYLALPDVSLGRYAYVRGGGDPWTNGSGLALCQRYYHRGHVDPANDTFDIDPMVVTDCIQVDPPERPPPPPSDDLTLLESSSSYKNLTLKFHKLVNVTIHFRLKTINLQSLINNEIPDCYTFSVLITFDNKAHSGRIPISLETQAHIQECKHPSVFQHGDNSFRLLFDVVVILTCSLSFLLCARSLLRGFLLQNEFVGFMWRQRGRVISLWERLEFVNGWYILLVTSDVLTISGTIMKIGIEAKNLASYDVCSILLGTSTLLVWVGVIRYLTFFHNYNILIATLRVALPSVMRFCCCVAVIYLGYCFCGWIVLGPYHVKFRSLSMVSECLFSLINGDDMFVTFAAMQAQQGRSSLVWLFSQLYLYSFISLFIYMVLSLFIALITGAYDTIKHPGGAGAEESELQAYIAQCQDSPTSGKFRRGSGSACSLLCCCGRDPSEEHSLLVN
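Cells: TRPML1-DL, 1X Tet inducer, ~16 h at 37 degrees C/5% CO2. Dye: ABD Ca8 no-wash + quencher, 45-90 min RT. Read: 10 s baseline, compound add, 110 s agonist phase; 54-4 EC80 (4uM final), 110 s antagonist phase.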
TRPML1 blocker: qHTS for Inhibitors of the Human Mucolipin Transient Receptor Potential 1 (TRPML1). activity change, negative = inhibition, % (concentration not given with the values). TRPML1-inducible cells, Ca2+ dye fluorescence, FDSS; hits give low values; inhibition of EC80 agonist-evoked calcium signal. Mucolipin-1 (Homo sapiens), Q9GZU1. actives 0.02% (n = 390,000); in the data active means activity change below about -50%; inconclusive means between about -30% and that limit;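 further: stimulus is agonist 54-4 at its EC80 concentration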
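Tet-induced TRPML1-DL cells loaded with Ca8 no-wash calcium dye were read kinetically on FDSS. Compound addition was followed by EC80 agonist 54-4 (4 uM final); inhibition was read over 110 s.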
KCNH2 WT inh: qHTS for Inhibitors of KCHN2 3.1: Wildtype qHTS; Voltage-gated inwardly rectifying potassium channel KCNH2 (Homo sapiens), Q12809; U2OS, BacMam KCNH2, thallium flux FluxOr; hits give low values; actives 0.37% (n = 340,000); activity change, % at 1.84 µM;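 active means maximum activity change below -70%; inconclusive means maximum activity change between -70% and -50%; inactive means maximum activity change above -50%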
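U2OS cells transduced with wild-type KCNH2 virus are loaded with FluxOr dye for 45 min, and thallium flux is measured in kinetic reads before and after stimulation buffer. Rate constants are normalized to DMSO controls.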
GRP78 ERSR act: qHTS for Inducers of the Endoplasmic Reticulum Stress Response (ERSR) in Human Glioma: qHTS. Potency, µM, most hits filed as activators. U87-MG GRP78 promoter luciferase reporter, 16 h. AID 602332, 2012. actives 0.02% (n = 420,000); active means well fitted activation curve with a large enough effect; inconclusive means small, poorly fitted or top-dose-only effect; inactive means no such curve, though single readings can be large or run the other way; further: series mostly up to about 76 µM; nearly all actives have a fitted effect of over 35% in size
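Stably transfected U87-MG glioma cells carrying a GRP78-based luciferase sensor; 16 h compound incubation. Luminescence end-point read 10 min after Bright-Glo addition at room temperature.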
KCNH2 3.1 block: qHTS for Inhibitors of KCHN2 3.1: Mutant qHTS | Potassium voltage-gated channel subfamily H member 2, brain isoform KCNH2 3.1 (human) | U2OS KCNH2 3.1, thallium flux FluxOr; hits give low values | activity change, % (tested at about 1.8 µM) | actives 0.95% (n = 340,000) | AID 720553, 2013;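 active means maximum activity change below -70%; inconclusive means maximum activity change from -70% to -50%; inactive means maximum activity change above -50%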;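 further: thallium influx rate constant from kinetic fluorescence after stimulation buffer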
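Channel expression came from 3.1 mutant virus (1.77 x 10^8 /mL) applied to suspended U2OS cells for 4 h. Flux was tracked with FluxOr dye plus Red40 quencher, and kinetic rate constants normalized to controls.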
Hits are given with their value; – = inactive; ? = inconclusive; · = no result given. An excerpt weighted towards active compounds, which were near 1% of everything screened.

SMILES	TSG101-PTAP inh	TRPML1 agonist	TRPML1 blocker	KCNH2 WT inh	GRP78 ERSR act	KCNH2 3.1 block
COc1cc(=O)n2c(c1C(=O)NCc1nonc1C)CCN(Cc1c[nH]c3ccccc13)CC2	·	·	·	·	–	·
O=C(CSc1ccc(-c2ccccn2)nn1)NCc1ccc(F)cc1	–	–	–	–	–	–
Cc1cc(C)n2c(Br)c(CSc3nc4ccccc4s3)nc2n1	–	–	–	–	–	-78
Cc1ccc(SC[C@H](Cc2ccccc2)N2CCN(CCc3ccccc3)CCC2=O)cc1	–	–	–	-101	–	-106
Cc1c(C(=O)N2CCCCC2)sc2ncnc(NCCN(C)C)c12	·	·	·	·	–	·
COCC(=O)Nc1cc(C(=O)N2CCCC(C(C)=O)C2)cc2nc(-c3ccccc3)n(C)c12 (stereo not drawn)	·	·	·	·	–	·
Cc1c(C(=O)NCc2cccc(F)c2)sc2ncnc(NCC3CCCO3)c12 (stereo not drawn)	·	·	·	·	–	·
CC(C)CCn1cnc2c1c(=O)[nH]c(=O)n2Cc1ccccc1	–	–	–	–	–	–
O=C(c1ccccc1)c1ccc(OCCOCCN2CCN(Cc3ccccc3)CC2)cc1	–	–	–	-140	–	–
COc1cc(/C=C/C(=O)c2ccc3c(c2)OCO3)cc(OC)c1OC	–	–	–	–	28.2µM	–
CCOC(=O)c1cc([N+](=O)[O-])sc1NC(=O)c1ccc(S(=O)(=O)N2CC3(C)CC2CC(C)(C)C3)cc1 (stereo not drawn)	–	60	?	–	–	–
COc1ccccc1C1CN(CCNC(=O)c2ccccc2Cl)Cc2ccccc2O1 (stereo not drawn)	·	·	·	·	–	·
O=C(c1cc2cc(F)ccc2[nH]1)N(Cc1cccnc1)CC1CCCN(C2CCCCC2)C1 (stereo not drawn)	–	–	–	–	–	-109
Cc1ccc(S(=O)(=O)n2nc(C)cc2C)cc1	–	–	–	–	–	–
Cc1cc(S(=O)(=O)Cc2noc(-c3c(C)noc3C)n2)c(C)cc1Cl	–	120.0	–	–	–	–
Cc1nc(NCc2c(C)nn(C)c2Cl)sc1-c1ccn(CC2COc3ccccc3O2)n1 (stereo not drawn)	·	·	·	·	–	·
CCN(CC1CCCN(CCc2cccc(F)c2)C1)C(=O)c1cc2ccccc2o1 (stereo not drawn)	–	–	–	–	–	-75
c1ccc(CCCCN2C(Nc3ccccc3)=NC[C@@H]2Cc2ccccc2)cc1	–	–	–	–	–	-104
Cc1cc([N+](=O)[O-])ccc1NC(=O)CN1CCN(Cc2ccccc2)CC1	–	–	–	–	–	-81
CCCCCC[n+]1ccccc1/C=C/c1ccc(N(C)C)cc1	·	69.0	–	·	–	·
OC1CCN(Cc2ccc3c(c2)CN(C/C=C/c2ccco2)CCO3)CC1	·	·	·	·	–	·
Cc1ccc(/C(N)=N/OC(=O)C23CC4CC(CC(C4)C2)C3)cc1	–	–	–	–	–	–
NC(=O)Nc1ccc(/C=C2\C=Cc3ccccc32)cc1	·	–	·	·	–	·
CCCN1CCC(=O)N([C@H](CSc2ccc(C)cc2)Cc2ccccc2)CC1	–	–	–	–	–	-101
C/C(=N\NC(=O)c1n[nH]c2c1CCC2)c1cccs1	–	–	–	–	–	-118
O=c1c2ccccc2[nH]c2ccc(F)cc12	–	–	–	–	–	–

Screening data as filed in PubChem.
